Inconclusive results are not listed. The source made the active and inactive calls. Unless noted, the call rests on the fitted dose curve; in most records, active means well fitted curve in either direction with a large enough effect (not every such curve was filed as active); inconclusive means small, poorly fitted or top-dose-only effect, or another doubt; inactive means flat fitted curve, though single readings scatter.
Key:
[1] = target: Lysosomal acid glucosylceramidase (Homo sapiens) (UniProt P04062); assay: Glucocerebrosidase-p2 (AID 348; in the data active means potency below about 10 µM; further: potency means the concentration at half of the fitted maximal effect); details: purified GBA, blue fluorogenic substrate, 40 min
Procedure, shortened: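 Compounds titrated from 0.6 nM upwards against 0.2 nM enzyme in pH 5.9 citric acid/KH2PO4, taurocholate, tween-20; blue fluorogenic substrate 80 uM, 40 min room temperature, stopped and read Ex 365/Em 440 for AC50.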

[2] = AP1 Signaling Pathway (AID 357); details: ME-180 AP-1-bla reporter, EGF-induced, beta-lactamase ratio, 5 h; at 7.69 µM (top of the series) unless noted;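 further: ME-180 reporter cells stimulated with EGF at its EC50 level; on the % scale 0 is the no-effect control and ±100 the full control effect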
Procedure, shortened: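 Cells are seeded overnight, exposed to compound titrations and an EC50 level of EGF for 5 hours at 37 °C, then loaded with CCF4 dye for 2.5 hours. Beta-lactamase activity under the AP-1 element is read as a blue/green ratio.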

[3] = NFAT Signaling Pathway (AID 444); details: Jurkat NFAT-bla M1, carbachol, beta-lactamase ratio, 5 h; at 7.69 µM (top of the series) unless noted;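 further: carbachol stimulus at about its EC50 of 1 µM final; on the % scale 0 is the no-effect control and ±100 the full control effect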
Procedure, shortened: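 Jurkat cells carrying an NFAT-driven β-lactamase reporter and co-transfected muscarinic M1 receptor were treated with compound plus carbachol (1 uM final, an EC50 level) for 5 h at 37 °C. CCF4 loading followed for 1 h at RT; 460/530 nm ratio gave %activity.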

[4] = Stat Signaling Pathway (AID 446); details: ME-180 SIE beta-lactamase reporter, IL-6 stimulated, 5 h; at 7.69 µM (top of the series) unless noted;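 further: ME-180 cervical cancer cells given 40 pM IL-6 alongside compound; SIE-controlled beta-lactamase reporter measured as 460/530 nm FRET emission ratio; on the % scale 0 is the no-effect control and ±100 the full control effect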
Procedure, shortened: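 ME-180 SIE-bla cells; overnight plating; cpd + IL-6 40 pM, 5 h, 37 C; LiveBLAzer 2.5 h RT; 460/530 nm emission ratio. Normalized to 300 pM IL-6 and 125 nM JAK inhibitor controls.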

[5] = target: Glucocorticoid receptor (Homo sapiens) (UniProt P04150); assay: GR-EFC Redistribution (AID 451; calls by dose curve; further: potency means the concentration at half of the fitted maximal effect); details: CHO-K1 GR-EFC translocation, beta-gal luminescence, 2 h
Procedure, shortened: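 CHO-K1 cells stably expressing nuclear-localized β-gal enzyme acceptor and GR fused C-terminally to the enzyme donor fragment; ligand-driven nuclear translocation restores β-gal by complementation. Compounds titrated up to 46 uM final, 2 h at 37 °C; luminescence read.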

[6] = target: Mitogen-activated protein kinase 10 (Mus musculus) (UniProt Q61831); assay: JNK3 AlphaScreen Assay (AID 530); details: JNK3 lysate, c-Jun phosphorylation; series mostly up to 57.1 µM;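 further: kinase came from lysate of stimulated human HepG2 cells; signal reports phosphorylation of biotinylated GST-cJun 1-79 at Ser73 with 10 µM ATP; on the % scale 0 is the no-effect control and ±100 the full control effect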
Procedure, shortened: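 JNK3 came from HepG2 lysates pre-activated with IL-1beta and TNF-alpha and phosphorylated biotinylated GST-cJun (1-79) at 10 uM ATP, pH 7.6, room temperature. Compounds were titrated. AlphaScreen signal used anti-phospho-cJun (Ser73) antibody.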

[7] = target: 3',5'-cyclic-AMP phosphodiesterase 4B (Homo sapiens) (UniProt Q07343); assay: qHTS Assay for Inhibitors of PDE-IV (AID 607; active means well fitted activation curve with a large enough effect in the main read-out, with a control signal flat, not every such curve was filed as active; further: % of control where 0% means no effect); details: HEK293 ACTOne CNG channel cells, membrane potential fluorescence; series mostly up to 22.9 µM
Procedure, shortened: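 ACTOne HEK293 cells carry a modified cAMP-gated CNG channel and express endogenous PDE4; plated 1000 cells/well, compounds up to 22.9 uM final. Membrane-potential dye fluorescence (ex 535/em 590) was read; parental cells received 10 uM forskolin + 100 uM RO 20-1724.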

[8] = target: Cytochrome P450 3A4 (Homo sapiens) (UniProt P08684); assay: qHTS Assay for Inhibitors and Substrates of Cytochrome P450 3A4 (AID 884; active means well fitted curve in the direction sought with a large enough effect; an effect the other way counts as inactive or inconclusive; further: nearly all actives have a fitted effect of over 50% in size; further: potency means the concentration at half of the fitted maximal effect); details: recombinant CYP3A4, Luciferin-PPXE luminescence; series mostly up to 57.1 µM
Procedure, shortened: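 20 nM human CYP3A4 with 25 uM Luciferin-PPXE (at KM) in 200 mM KPO4, preincubated 10 min with compound; NADPH regeneration started a 60 min RT reaction. Luciferin detected by luminescence, normalized to 57 uM ketoconazole as full inhibition.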

[9] = target: Cytochrome P450 3A4 (Homo sapiens) (UniProt P08684); assay: qHTS Assay for Activators of Cytochrome P450 3A4 (AID 885; active means well fitted curve in the direction sought with a large enough effect; an effect the other way counts as inactive or inconclusive; further: nearly all actives have a fitted effect of over 65% in size; further: potency means the concentration at half of the fitted maximal effect); details: recombinant CYP3A4, Luciferin-PPXE luminescence, 60 min; series mostly up to 57.1 µM
Procedure, shortened: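 20nM CYP3A4 + 25uM Luciferin-PPXE (=KM), 200mM KPO4; cpd 10 min RT; NADPH regen, 60 min RT; stop w/ detection buffer, 20 min; luminescence. Normalized to 57 uM ketoconazole.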

[10] = Primary qHTS for small molecule stabilizers of the endoplasmic reticulum resident proteome: Secreted ER Calcium Modulated Protein (SERCaMP) assay (AID 1508630; active means well fitted curve in the direction sought with a large enough effect; an effect the other way counts as inactive or inconclusive; further: on the % scale 0 is the no-effect control and ±100 the full control effect); details: SH-SY5Y GLuc-SERCaMP (Gaussia luciferase released on ER calcium loss) secretion, thapsigargin, luminescence; series mostly up to 38.4 µM
Procedure, shortened: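 GLuc-SERCaMP-expressing SH-SY5Y cells, pretreated 16 h with compound, are challenged with thapsigargin to empty ER calcium stores; after 4 h, coelenterazine is added directly to the medium and luminescence is imaged.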

[11] = target: Cytochrome P450 2C9 (Homo sapiens) (UniProt P11712); assay: qHTS Assay for Inhibitors and Substrates of Cytochrome P450 2C9 (AID 883; active means well fitted curve in the direction sought with a large enough effect; an effect the other way counts as inactive or inconclusive; further: nearly all actives have a fitted effect of over 60% in size; further: potency means the concentration at half of the fitted maximal effect); details: recombinant CYP2C9, luciferin-H luminescence, 60 min; series mostly up to 57.1 µM
Procedure, shortened: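 A luminogenic readout tracked human CYP2C9 (10nM) converting deoxyluciferin (100uM, at KM) in 25mM KPO4 during 60 min at 37C with regenerated NADPH. Values normalized to 57uM sulphaphenazole as complete inhibition.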

[12] = Confirmation and Secondary Assay for Modulators of Hemoglobin Beta Chain Splicing at IVS2 654 locus (AID 910; active means well fitted curve in the direction sought with a large enough effect; an effect the other way counts as inactive or inconclusive;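 further: per-well total GFP intensity by laser scanning cytometry after 2-day treatment; % of control where 0% means no effect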); details: HeLa EGFP-654 splicing reporter, GFP fluorescence, 48 h; series mostly up to 38.3 µM
Procedure, shortened: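 HeLa cells stably carrying EGFP interrupted by mutant beta-globin IVS2-654 intron (CMV-driven) were treated with compound for 2 days at 37C; corrected splicing was scored as total peak GFP intensity per well (488 nm excitation, 500-520 nm emission).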

[13] = target: Ubiquitin carboxyl-terminal hydrolase 1 (Homo sapiens) (UniProt O94782); assay: Inhibitors of USP1/UAF1: Pilot qHTS (AID 504865; active means well fitted curve in the direction sought with a large enough effect; an effect the other way counts as inactive or inconclusive; further: nearly all actives have a fitted effect of over 35% in size; further: potency means the concentration at half of the fitted maximal effect); details: purified USP1/UAF1, Ub-rhodamine cleavage fluorescence; series mostly up to 54.9 µM
Procedure, shortened: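 USP1/UAF1 complex at 1 nM preincubated 15 min at room temperature with compound, then Ub-Rho substrate added at 150 nM final. Fluorescence (480/540 nm) read kinetically in 50 mM HEPES pH 7.8, 0.5 mM EDTA, 1 mM TCEP, 0.1 mg/ml BSA, 0.01% Tween-20.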

[14] = target: Cytochrome P450 1A2 (Homo sapiens) (UniProt P05177); assay: p450-cyp1a2 (AID 410; calls by dose curve; further: potency means the concentration at half of the fitted maximal effect;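 on activity change, negative = inhibition: -100% = full effect of reference inhibitor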); details: recombinant CYP1A2, luciferin-ME demethylation, luminescence; series mostly up to 57 µM
Procedure, shortened: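 Inhibition was calculated relative to 57 uM furafylline (full inhibition). The reaction used human CYP1A2 at 20nM with Luciferin-ME at its Km, 100uM, driven by an NADPH-regenerating system for 60 min at room temperature.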

[15] = target: Glucocorticoid receptor (Homo sapiens) (UniProt P04150); assay: GR-GFP Redistribution (AID 450;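 active means compounds whose dose series gives a full or clear partial fitted curve of increased nuclear translocation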; further: potency means the concentration at half of the fitted maximal effect); details: U2OS GR-GFP nuclear translocation, laser cytometry, 2 h
[16] = Confirmation and Secondary Assay for Modulators of Hemoglobin Beta Chain Splicing at IVS2 705 locus (AID 930; active means well fitted curve in the direction sought with a large enough effect; an effect the other way counts as inactive or inconclusive;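 further: HeLa cells stably expressing the EGFP-705 splicing reporter; GFP fluorescence per well restored by corrected splicing of the IVS2-705 intron in EGFP; % of control where 0% means no effect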); details: HeLa EGFP-705 splicing reporter, GFP fluorescence, 48 h; series mostly up to 38.3 µM
Procedure, shortened: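 Assay measures total GFP intensity per well in HeLa EGFP-705 cells after 2 days with compound; mis-splicing normally truncates EGFP, so fluorescence indicates corrected splicing.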

[17] = qHTS Assay for Identification of Small Molecule Agonists for Hypoxia Response Element Signaling Pathway (AID 914; active means well fitted activation curve with a large enough effect in the signal ratio, with a control signal flat, not every such curve was filed as active; the % refers to the signal ratio; further: % of control where 0% means no effect); details: ME-180 (cervical carcinoma) HRE-bla reporter, beta-lactamase ratio, CoCl2, 17 h; activation: active compounds read high
Procedure, shortened: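 Compounds in a titration series were added to ME-180 reporter cells alongside an EC50 level of CoCl2. After 17 hours, beta-lactamase activity was read as the 460nm/530nm emission ratio of CCF4, giving AC50 values.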

Chain of Cytochrome P450 3A4 (Homo sapiens) (P08684 whole entry, looked up): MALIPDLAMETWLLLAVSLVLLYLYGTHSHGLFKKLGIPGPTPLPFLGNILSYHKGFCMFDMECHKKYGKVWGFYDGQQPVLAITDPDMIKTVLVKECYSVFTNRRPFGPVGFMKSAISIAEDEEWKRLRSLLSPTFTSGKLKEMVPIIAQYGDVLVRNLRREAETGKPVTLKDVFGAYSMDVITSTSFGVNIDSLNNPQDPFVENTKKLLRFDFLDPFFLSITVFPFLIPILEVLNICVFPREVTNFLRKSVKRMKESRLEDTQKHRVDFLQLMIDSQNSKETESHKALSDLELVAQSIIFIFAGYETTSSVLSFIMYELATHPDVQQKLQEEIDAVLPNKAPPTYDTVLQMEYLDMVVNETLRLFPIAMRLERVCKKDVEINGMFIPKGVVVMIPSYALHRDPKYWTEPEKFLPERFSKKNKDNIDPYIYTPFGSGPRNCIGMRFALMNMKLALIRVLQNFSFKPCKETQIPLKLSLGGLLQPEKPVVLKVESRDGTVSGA
Chain of 3',5'-cyclic-AMP phosphodiesterase 4B (Homo sapiens) (Q07343 whole entry, looked up): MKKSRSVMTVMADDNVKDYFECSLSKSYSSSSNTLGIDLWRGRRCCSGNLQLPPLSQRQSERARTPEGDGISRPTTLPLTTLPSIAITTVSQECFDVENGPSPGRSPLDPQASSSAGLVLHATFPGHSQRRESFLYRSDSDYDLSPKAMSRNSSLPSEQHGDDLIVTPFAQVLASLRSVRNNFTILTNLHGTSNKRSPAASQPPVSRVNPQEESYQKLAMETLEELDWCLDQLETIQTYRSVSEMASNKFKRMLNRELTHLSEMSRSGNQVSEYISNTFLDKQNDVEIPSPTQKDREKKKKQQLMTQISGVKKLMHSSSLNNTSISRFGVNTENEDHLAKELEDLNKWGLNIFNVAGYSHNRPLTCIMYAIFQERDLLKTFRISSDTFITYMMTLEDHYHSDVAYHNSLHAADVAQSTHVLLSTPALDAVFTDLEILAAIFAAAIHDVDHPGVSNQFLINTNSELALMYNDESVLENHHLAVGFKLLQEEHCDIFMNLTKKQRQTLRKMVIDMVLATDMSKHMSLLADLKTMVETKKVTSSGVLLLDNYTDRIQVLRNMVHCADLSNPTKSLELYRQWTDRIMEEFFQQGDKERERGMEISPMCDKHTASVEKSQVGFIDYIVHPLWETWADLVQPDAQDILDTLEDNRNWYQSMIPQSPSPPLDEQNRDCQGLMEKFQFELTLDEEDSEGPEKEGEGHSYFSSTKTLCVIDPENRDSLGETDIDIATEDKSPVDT
Chain of Glucocorticoid receptor (Homo sapiens) (P04150 whole entry, looked up, the tested form may be a part): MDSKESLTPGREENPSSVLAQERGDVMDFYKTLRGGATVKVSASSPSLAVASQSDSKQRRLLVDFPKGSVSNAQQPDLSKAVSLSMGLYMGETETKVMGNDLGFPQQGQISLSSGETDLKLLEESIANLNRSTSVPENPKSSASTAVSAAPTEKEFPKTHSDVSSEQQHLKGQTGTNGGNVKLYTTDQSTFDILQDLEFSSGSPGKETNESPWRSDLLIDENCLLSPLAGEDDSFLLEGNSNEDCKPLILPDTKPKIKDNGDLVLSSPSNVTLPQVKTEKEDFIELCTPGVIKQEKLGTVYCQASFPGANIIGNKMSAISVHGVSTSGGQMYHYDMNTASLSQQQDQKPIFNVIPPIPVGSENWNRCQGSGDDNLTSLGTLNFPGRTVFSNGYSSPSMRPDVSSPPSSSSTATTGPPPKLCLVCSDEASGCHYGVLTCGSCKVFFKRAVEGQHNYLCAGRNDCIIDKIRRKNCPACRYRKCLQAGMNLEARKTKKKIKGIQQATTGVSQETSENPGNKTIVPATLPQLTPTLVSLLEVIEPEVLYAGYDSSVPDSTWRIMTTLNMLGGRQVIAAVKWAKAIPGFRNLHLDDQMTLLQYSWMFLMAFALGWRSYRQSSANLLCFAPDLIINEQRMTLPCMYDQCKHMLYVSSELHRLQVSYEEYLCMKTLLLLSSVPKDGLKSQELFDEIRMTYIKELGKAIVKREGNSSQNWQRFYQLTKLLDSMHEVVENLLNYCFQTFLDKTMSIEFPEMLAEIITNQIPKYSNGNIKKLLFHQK
Chain of Lysosomal acid glucosylceramidase (Homo sapiens) (P04062 whole entry, looked up): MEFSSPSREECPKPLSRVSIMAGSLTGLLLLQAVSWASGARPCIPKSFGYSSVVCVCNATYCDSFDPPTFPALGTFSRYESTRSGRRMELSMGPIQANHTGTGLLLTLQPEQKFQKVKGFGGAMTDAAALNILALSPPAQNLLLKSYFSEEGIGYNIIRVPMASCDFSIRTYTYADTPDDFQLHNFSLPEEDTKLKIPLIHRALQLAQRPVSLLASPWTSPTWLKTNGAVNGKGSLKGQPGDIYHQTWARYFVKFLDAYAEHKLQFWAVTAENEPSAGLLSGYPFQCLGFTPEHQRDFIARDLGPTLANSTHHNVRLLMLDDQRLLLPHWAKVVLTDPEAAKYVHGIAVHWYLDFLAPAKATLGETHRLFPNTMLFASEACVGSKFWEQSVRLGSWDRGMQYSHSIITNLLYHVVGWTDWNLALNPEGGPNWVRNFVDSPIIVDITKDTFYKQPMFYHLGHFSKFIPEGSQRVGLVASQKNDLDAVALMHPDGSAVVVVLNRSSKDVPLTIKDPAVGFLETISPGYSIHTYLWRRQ
Chain of Cytochrome P450 1A2 (Homo sapiens) (P05177 whole entry, looked up): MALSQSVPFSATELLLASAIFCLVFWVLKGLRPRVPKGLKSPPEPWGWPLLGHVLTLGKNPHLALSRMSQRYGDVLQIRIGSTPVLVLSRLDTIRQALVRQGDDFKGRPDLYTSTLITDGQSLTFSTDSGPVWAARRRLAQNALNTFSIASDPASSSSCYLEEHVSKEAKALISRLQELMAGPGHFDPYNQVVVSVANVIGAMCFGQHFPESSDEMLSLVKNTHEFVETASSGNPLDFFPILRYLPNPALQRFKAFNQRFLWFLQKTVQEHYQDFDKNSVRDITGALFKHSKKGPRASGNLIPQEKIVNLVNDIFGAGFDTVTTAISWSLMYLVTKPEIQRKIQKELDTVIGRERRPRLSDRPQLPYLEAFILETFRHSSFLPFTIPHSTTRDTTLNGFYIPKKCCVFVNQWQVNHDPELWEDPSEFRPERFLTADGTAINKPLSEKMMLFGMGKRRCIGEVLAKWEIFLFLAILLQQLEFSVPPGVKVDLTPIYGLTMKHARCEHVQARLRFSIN
Chain of Ubiquitin carboxyl-terminal hydrolase 1 (Homo sapiens) (O94782 whole entry, looked up): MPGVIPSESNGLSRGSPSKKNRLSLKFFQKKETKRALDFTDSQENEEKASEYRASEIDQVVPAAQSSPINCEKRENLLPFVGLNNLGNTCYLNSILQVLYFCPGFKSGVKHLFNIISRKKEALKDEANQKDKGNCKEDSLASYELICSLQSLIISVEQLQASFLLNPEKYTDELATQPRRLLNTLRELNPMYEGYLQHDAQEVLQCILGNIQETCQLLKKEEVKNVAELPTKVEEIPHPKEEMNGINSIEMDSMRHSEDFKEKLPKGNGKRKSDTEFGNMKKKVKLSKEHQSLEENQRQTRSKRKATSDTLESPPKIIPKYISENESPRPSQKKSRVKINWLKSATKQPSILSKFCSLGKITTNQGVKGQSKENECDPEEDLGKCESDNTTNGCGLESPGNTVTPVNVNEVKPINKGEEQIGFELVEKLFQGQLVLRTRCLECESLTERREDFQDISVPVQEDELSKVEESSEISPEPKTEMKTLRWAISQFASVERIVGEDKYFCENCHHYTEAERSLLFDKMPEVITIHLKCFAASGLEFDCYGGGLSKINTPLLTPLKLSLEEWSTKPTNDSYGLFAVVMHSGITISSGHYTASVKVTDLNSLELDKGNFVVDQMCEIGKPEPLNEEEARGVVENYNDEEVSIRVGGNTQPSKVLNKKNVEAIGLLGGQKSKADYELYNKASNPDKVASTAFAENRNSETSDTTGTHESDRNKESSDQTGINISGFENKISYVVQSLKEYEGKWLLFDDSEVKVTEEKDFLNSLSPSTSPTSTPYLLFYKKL
Chain of Cytochrome P450 2C9 (Homo sapiens) (P11712 whole entry, looked up): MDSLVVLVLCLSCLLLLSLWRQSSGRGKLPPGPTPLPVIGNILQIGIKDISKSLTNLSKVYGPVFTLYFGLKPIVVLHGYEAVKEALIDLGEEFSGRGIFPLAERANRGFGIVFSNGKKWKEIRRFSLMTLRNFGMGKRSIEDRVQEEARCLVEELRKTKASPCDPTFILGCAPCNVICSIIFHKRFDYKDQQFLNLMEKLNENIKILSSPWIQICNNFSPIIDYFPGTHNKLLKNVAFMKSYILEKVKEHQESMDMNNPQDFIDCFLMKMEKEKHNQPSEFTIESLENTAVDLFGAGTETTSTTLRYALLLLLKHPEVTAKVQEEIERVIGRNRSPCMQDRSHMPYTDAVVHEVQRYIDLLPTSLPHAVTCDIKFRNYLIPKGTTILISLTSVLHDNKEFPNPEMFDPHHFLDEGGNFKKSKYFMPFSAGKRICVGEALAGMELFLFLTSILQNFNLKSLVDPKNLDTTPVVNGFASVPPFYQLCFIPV

O=C(c1ccco1)N1CCC2(CC1)CN(c1ncccn1)C2
active: Potency [9] 15.8 µM
inactive: Potency [1] > 11.4 µM | activity change, negative = inhibition [2] -3.83% | activity change, negative = inhibition [3] 0.563% | activity, negative = inhibition [4] 2.05% | Potency [5] > 46 µM | Potency [6] | Potency [7] | Potency [8] | outcome [10]

COc1ccc(C(=O)N2CCC[C@@]3(CCN(Cc4ccccc4OC)C3)C2)cc1
inactive: Potency [1] > 11.4 µM | activity change, negative = inhibition [2] 11.7% | activity change, negative = inhibition [3] -18.6% | activity, negative = inhibition [4] 5.47% | Potency [5] > 46 µM | Potency [6] | Potency [7] | outcome [10]

CC(=O)N1CCC2(CCCN(c3cccc(-c4ccccc4)c3)C2)CC1
inactive: Potency [1] > 11.4 µM | activity change, negative = inhibition [2] -12.3% | activity change, negative = inhibition [3] -0.641% | activity, negative = inhibition [4] -8.45% | Potency [5] > 46 µM | Potency [6] | Potency [7] | Potency [9] | outcome [10]

CC(=O)N1CCC2(CC1)CCN(C(=O)Nc1cccc(C#N)c1)CC2
inactive: Potency [1] > 11.4 µM | activity change, negative = inhibition [2] 4.49% | activity change, negative = inhibition [3] 8.82% | activity, negative = inhibition [4] 3.47% | Potency [5] > 46 µM | Potency [6] | Potency [7] | outcome [10]

COCC(=O)N1CCC2(CCCN(c3ccccn3)C2)CC1
inactive: Potency [1] > 11.4 µM | activity change, negative = inhibition [2] 0.674% | activity change, negative = inhibition [3] -15.3% | activity, negative = inhibition [4] 11.7% | Potency [5] > 46 µM | Potency [6] | Potency [7] | outcome [10]

COc1ccc(C(=O)N2CCC3(CC2)CCN(c2ncccn2)CC3)cc1
inactive: Potency [1] > 11.4 µM | activity change, negative = inhibition [2] 3.18% | activity change, negative = inhibition [3] 0.535% | activity, negative = inhibition [4] 4.32% | Potency [5] > 46 µM | Potency [6] | Potency [7] | Potency [8] | outcome [10]
active: Potency [9] 5.01 µM

O=C(Nc1cccc(F)c1)N1CCC2(CC1)CCN(C(=O)c1cccc(F)c1)CC2
inactive: Potency [1] > 11.4 µM | activity change, negative = inhibition [2] -7.86% | activity change, negative = inhibition [3] 3.68% | activity, negative = inhibition [4] -6.46% | Potency [5] > 46 µM | Potency [6] | Potency [7] | outcome [10]

O=S(=O)(c1ccccc1)N1CCC2(CCCN(c3ccccc3)C2)CC1
active: Potency [11] 1.26 µM

c1cncc(-c2nc(NCCN3CCOCC3)c3ccccc3n2)c1
inactive: Potency [12]

Cc1cccc(CNc2cc(-c3ccccc3C)ncn2)c1
inactive: Potency [12]
active: Potency [13] 44.7 µM

CN(C)Cc1ccccc1-c1cncnc1Nc1ccc(F)cc1
inactive: Potency [13]

COc1ccccc1CNc1cc(-c2cccc(NS(C)(=O)=O)c2)ncn1
inactive: Potency [1] > 11.4 µM | activity change, negative = inhibition [3] -3.65% | activity, negative = inhibition [4] -1.76% | Potency [15] > 46 µM | Potency [5] > 46 µM | Potency [6] | Potency [7] | activity change, negative = inhibition [11] 33% [at 2.29 µM] | Potency [9] | outcome [16] | outcome [10]
active: Potency [14] 15.8 µM | Potency [8] 5.01 µM

Cn1c(=O)cnc2cnc(Nc3ccccc3)nc21
inactive: Potency [1] > 11.4 µM | activity change, negative = inhibition [3] -6.55% | activity, negative = inhibition [4] -16.6% | Potency [15] > 9.22 µM | Potency [5] > 46 µM | Potency [9] | outcome [10]
active: Potency [14] 2 µM

O=C(c1ccncc1)N1CCC2(CC1)CN(c1ccc(-c3ccccc3)cc1)C2
inactive: Potency [1] > 11.4 µM | Potency [14] | activity change, negative = inhibition [3] 17.4% | activity, negative = inhibition [4] -19.8% | Potency [5] > 46 µM | Potency [6] | Potency [7] | Potency [9] | outcome [10]

N#Cc1ccc(CN2CCCC3(CCN(C(=O)c4cnccn4)CC3)C2)cc1
inactive: Potency [1] > 11.4 µM | activity change, negative = inhibition [2] -6.06% | activity, negative = inhibition [4] -1.62% | Potency [5] > 46 µM | Potency [6] | Potency [7] | activation [17] -10.7% | outcome [10]

O=C(c1csnn1)N1CCC2(CCCN(c3ccc(-c4ccccc4)cc3)C2)CC1
inactive: Potency [1] > 11.4 µM | Potency [14] | activity change, negative = inhibition [3] -15.8% | activity, negative = inhibition [4] 1.9% | Potency [5] > 46 µM | Potency [6] | Potency [7] | Potency [9] | outcome [10]
active: Potency [8] 7.94 µM

Reference: PubChem BioAssay (NCATS)
